The test system of test [1] is Vero E6 infected with SARS-CoV-2. The test can be described thus: morphology score (similarity to uninfected cells); higher = more like uninfected cells. The conditions noted are these: 24 h.
The test system is the same in test [2]. As to the kind of experiment: SARS-CoV-2 infection rate relative to infected DMSO; higher = more infection, active = 60 or less. The note with it: 24 h.

For 28 molecules, morphology score and SARS-CoV-2 infection rate results are on record in the supplement of paper PMC13380429.

The structures appear in SMILES notation.

Turning to `O=S(=O)(O)c1ccc(O)cc1` [4-phenolsulfonic-acid] (10 µM), the morphology score in test [1] is -0.0939. Besides, in test [2], the SARS-CoV-2 infection rate is 114% (inactive).
For `COc1cc([C@@H]2c3cc4c(cc3[C@@H](O[C@@H]3O[C@@H]5CO[C@@H](C)O[C@H]5[C@H](O)[C@H]3O)[C@H]3COC(=O)[C@H]23)OCO4)cc(OC)c1O` [etoposide] (10 µM), the morphology score in test [1] is -0.114. The SARS-CoV-2 infection rate in test [2] was 104% (inactive).
For `c1ccc(COCCCc2c[nH]cn2)cc1` [proxyfan] (10 µM) the same measures were -0.149 and 115% (inactive).
For `CCN(CC)CC1CCCCN1CC(=O)N1c2ccccc2C(=O)Nc2cccnc21` (stereo unspecified) [otenzepad] (10 µM) the same measures were 0.171 and 94.5% (inactive).
On the same counts, the results for `CCCCOc1cc(CC2CNC(=O)N2)ccc1OC` (stereo unspecified) (10 µM) are 0.429 and 86% (inactive).
In turn, `COC(=O)C1=C(C)NC(C)=C(C(=O)OCCCN2CCC(c3ccccc3)(c3ccccc3)CC2)[C@@H]1c1cccc([N+](=O)[O-])c1` [dexniguldipine] (0.833333 µM) returned a morphology score in test [1] of 0.134. Further, the SARS-CoV-2 infection rate in test [2] is 97.5% (inactive).
`Nc1ccc2cc3ccc(N)cc3nc2c1` [proflavine-hemisulfate] (0.833333 µM): in test [1], the morphology score was found to be 0.26. Moreover, in test [2], the SARS-CoV-2 infection rate was 80.5% (inactive).
On the same counts, the results for `O=c1ccn([C@@H]2O[C@H](CO)[C@@H](O)[C@H]2O)c(=O)[nH]1` [uridine] (10 µM) are 0.318 and 96.5% (inactive).
The molecule `CCCn1cnc2c1c(=O)n(CCCCC(C)=O)c(=O)n2C` [propentofylline] (10 µM) returned a morphology score in test [1] of 0.065. For the same molecule, in test [2], the SARS-CoV-2 infection rate was 102% (inactive).
On the same counts, the results for `CS(=O)(=O)c1cccc(CNc2nc(Nc3ccc4c(c3)CCC(=O)N4)ncc2C(F)(F)F)c1` (0.833333 µM) are 0.138 and 114% (inactive).
In test [1], `CN[C@H](C(=O)N[C@H](C(=O)N(C)[C@H](/C=C(\C)C(=O)O)C(C)C)C(C)(C)C)C(C)(C)c1ccccc1` [taltobulin] (10 µM) had a morphology score of -0.171. Moreover, the SARS-CoV-2 infection rate in test [2] is 98% (inactive).
`CCC(Cc1c(I)cc(I)c(N)c1I)C(=O)O` (stereo unspecified) [iopanic-acid] (10 µM) gave a morphology score in test [1] of -0.136. The SARS-CoV-2 infection rate in test [2] is 116% (inactive).
For `Clc1ccc2nsnc2c1NC1=NCCN1` [tizanidine] (10 µM) the same measures were -0.0251 and 112% (inactive).
On the same counts, the results for `C[C@]12CCC(=O)C=C1C=C[C@@H]1[C@@H]2CC[C@@]2(C)[C@H]1CC[C@@]21CCC(=O)O1` [canrenone] (10 µM) are 0.219 and 94% (inactive).
For `CCCN[C@@H]1CCc2c(OC)cccc2[C@@H]1C` (10 µM) the same measures were 0.0456 and 100% (inactive).
As for `CC1CC(OC(=O)C(O)c2ccccc2)CC(C)(C)N1C` (stereo unspecified) [eucatropine] (10 µM), the morphology score in test [1] is -0.104. For the same molecule, the SARS-CoV-2 infection rate in test [2] is 115% (inactive).
On the same counts, the results for `O=[N+]([O-])c1cn2c(n1)OC[C@@H](OCc1ccc(-c3ccc(OC(F)(F)F)cc3)nc1)C2` (10 µM) are -0.214 and 110% (inactive).
For `Cn1c(=O)c2c(ncn2CCO)n(C)c1=O` [etofylline] (10 µM) the same measures were 0.0956 and 104% (inactive).
For `Cc1c(C(=O)NN2CCCCC2)nn(-c2ccc(Cl)cc2Cl)c1-c1ccc(I)cc1` (10 µM) the same measures were 0.254 and 93% (inactive).
`CC(C)n1cnc2c(C(=O)N[C@H]3CN4CCC3CC4)cc(Cl)cc21` (10 µM) showed a morphology score in test [1] of 0.38. Moreover, the SARS-CoV-2 infection rate in test [2] was 85% (inactive).
On to `Cc1ncc(OC[C@@]2(c3cccc(F)c3)C[C@H]2C(=O)Nc2ccc(F)cn2)c(C)n1` [lemborexant] (10 µM), for which the morphology score in test [1] was determined as 0.0108. In addition, the SARS-CoV-2 infection rate in test [2] is 112% (inactive).
On the same counts, the results for `CC(=O)NCC(=O)N1[C@@H]2CC[C@H]1c1ccc(Nc3ncc(C(F)(F)F)c(NC4CCC4)n3)cc12` (0.833333 µM) are -0.071 and 124% (inactive).
For `Cc1nccn1CCC(C(N)=O)(c1ccccc1)c1ccccc1` [imidafenacin] (10 µM) the same measures were 0.133 and 93% (inactive).
In test [1], `N[C@H]1C[C@@H]1c1ccc(-c2cccc(O)c2)cc1` (10 µM) registered a morphology score of 0.246. For the same molecule, the SARS-CoV-2 infection rate in test [2] is 87% (inactive).
For `Cc1c(Cl)cccc1S(=O)(=O)Nc1nc(CC(=O)N2CCN(C)CC2)cs1` (10 µM) the same measures were -0.053 and 110% (inactive).
In the case of `Cc1[nH]c2ccccc2c1CCNCc1ccc(/C=C/C(=O)NO)cc1` [panobinostat] (0.833333 µM), the morphology score in test [1] is -0.0995. Also, in test [2], the SARS-CoV-2 infection rate was 105% (inactive).
Consider `CN(C)[C@@H]1C(O)=C(C(N)=O)C(=O)[C@@]2(O)C(O)=C3C(=O)c4c(O)ccc(Cl)c4[C@@](C)(O)[C@H]3C[C@@H]12` (10 µM), for which the morphology score in test [1] was 0.129. Besides, the SARS-CoV-2 infection rate in test [2] was 102% (inactive).
In turn, `CC[C@H](C)[C@@H]([C@@H](CC(=O)N1CCC[C@H]1[C@H](OC)[C@@H](C)C(=O)N[C@@H](Cc1ccccc1)c1nccs1)OC)N(C)C(=O)[C@@H](NC(=O)[C@H](C(C)C)N(C)C)C(C)C` [dolastatin-10] (0.833333 µM) gave a morphology score in test [1] of 0.0156. For the same molecule, the SARS-CoV-2 infection rate in test [2] is 106% (inactive).
